Experimental data as given in publication PMC7862700, “An all-to-all approach to the identification of sequence-specific readers for epigenetic DNA modifications on cytosine”.

What was measured:
Assay in all cases: DAPPL (digital affinity profiling via proximity ligation, sequencing); 10 mM Tris-HCl pH 7.5, 50 mM NaCl, 1 mM DTT, 4% glycerol, room temperature, 30 min; GST-TFs on glutathione beads, 16-mer random dsDNA library, 0.1% formaldehyde crosslink after washing; high values mean tight binding
Settings in all cases: protein: recombinant; tags: N-terminal GST; dsDNA, one strand shown
FLI1 = target: T1, FLI1 (Homo sapiens, UniProt Q01543 1-452)
T1 sequence: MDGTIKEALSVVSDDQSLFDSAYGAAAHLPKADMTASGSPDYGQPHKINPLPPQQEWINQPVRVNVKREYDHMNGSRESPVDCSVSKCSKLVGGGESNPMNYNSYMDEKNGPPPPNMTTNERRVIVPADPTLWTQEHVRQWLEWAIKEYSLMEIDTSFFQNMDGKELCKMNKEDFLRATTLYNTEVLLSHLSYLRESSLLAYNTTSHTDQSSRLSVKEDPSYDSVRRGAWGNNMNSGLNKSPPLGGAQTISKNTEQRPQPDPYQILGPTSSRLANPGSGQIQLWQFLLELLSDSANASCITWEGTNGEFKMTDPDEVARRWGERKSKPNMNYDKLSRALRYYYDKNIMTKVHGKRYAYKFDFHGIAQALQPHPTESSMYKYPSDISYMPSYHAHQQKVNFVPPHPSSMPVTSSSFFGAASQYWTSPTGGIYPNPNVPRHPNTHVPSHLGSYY
Procedure, shortened: (§1)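 Sequencing on an Illumina NextSeq500 followed washing, crosslinking with 0.1% formaldehyde, proximity ligation (BsaI/T4 ligase, 1 h, 37 °C) and PCR amplification of pools that had been incubated for 30 min at room temperature with 200 nmole of a random double-stranded 16-mer DNA library in Tris/NaCl/DTT/glycerol buffer. Each pool held DNA-barcoded human transcription factors, expressed in yeast as GST fusions and captured on glutathione beads, plus a tag-only sample. Binding signal is a hexamer's read frequency for a factor divided by its frequency in the tag-only sample.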

GABPA = target: T2, GABPA (Homo sapiens, UniProt Q06546 1-454)
T2 sequence: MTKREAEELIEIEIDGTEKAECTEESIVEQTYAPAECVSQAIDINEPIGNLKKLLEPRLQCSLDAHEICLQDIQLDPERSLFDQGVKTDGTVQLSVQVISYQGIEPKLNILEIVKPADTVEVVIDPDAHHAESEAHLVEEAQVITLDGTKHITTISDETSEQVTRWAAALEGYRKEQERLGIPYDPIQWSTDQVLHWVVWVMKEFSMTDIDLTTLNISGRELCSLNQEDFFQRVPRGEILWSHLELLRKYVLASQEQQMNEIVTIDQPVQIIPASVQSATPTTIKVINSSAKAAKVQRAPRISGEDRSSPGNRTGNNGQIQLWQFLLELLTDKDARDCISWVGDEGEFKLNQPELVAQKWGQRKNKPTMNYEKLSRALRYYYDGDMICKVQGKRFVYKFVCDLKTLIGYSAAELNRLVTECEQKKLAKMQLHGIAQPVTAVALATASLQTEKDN
Procedure, shortened: as §1

EHF = target: T3, EHF (Homo sapiens, UniProt Q9NZC4 1-300)
T3 sequence: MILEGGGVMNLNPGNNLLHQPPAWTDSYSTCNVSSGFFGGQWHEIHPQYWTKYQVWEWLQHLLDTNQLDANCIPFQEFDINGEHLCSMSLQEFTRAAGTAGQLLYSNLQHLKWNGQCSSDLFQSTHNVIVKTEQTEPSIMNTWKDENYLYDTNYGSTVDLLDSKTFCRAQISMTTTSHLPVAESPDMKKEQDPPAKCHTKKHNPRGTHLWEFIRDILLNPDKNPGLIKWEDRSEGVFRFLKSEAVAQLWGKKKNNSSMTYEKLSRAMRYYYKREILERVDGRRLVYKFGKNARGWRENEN
Procedure, shortened: as §1

ELK3 = target: T4, ELK3 (Homo sapiens, UniProt P41970 1-407)
T4 sequence: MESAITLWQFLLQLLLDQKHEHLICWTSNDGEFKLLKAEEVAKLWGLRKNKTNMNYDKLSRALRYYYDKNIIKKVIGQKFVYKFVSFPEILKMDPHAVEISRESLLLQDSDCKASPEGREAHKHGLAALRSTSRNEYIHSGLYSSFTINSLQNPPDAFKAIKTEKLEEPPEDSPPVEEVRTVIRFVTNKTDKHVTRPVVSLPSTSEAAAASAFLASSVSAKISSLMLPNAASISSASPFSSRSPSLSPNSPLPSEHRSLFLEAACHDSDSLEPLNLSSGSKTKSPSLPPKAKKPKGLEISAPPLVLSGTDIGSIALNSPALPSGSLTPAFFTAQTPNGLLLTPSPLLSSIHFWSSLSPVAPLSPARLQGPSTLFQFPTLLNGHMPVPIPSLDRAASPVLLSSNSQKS
Procedure, shortened: as §1

SPIC = target: T5, SPIC (Homo sapiens, UniProt Q8N5J4 1-248)
T5 sequence: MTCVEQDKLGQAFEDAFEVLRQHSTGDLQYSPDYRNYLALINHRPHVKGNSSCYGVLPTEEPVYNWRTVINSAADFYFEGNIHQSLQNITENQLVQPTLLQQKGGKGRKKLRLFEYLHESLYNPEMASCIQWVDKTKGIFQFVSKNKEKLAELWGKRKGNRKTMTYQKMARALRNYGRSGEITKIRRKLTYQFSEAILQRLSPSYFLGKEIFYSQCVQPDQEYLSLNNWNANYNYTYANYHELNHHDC
Procedure, shortened: as §1

ELK4 = target: T6, ELK4 (Homo sapiens, UniProt P28324-2 1-405)
T6 sequence: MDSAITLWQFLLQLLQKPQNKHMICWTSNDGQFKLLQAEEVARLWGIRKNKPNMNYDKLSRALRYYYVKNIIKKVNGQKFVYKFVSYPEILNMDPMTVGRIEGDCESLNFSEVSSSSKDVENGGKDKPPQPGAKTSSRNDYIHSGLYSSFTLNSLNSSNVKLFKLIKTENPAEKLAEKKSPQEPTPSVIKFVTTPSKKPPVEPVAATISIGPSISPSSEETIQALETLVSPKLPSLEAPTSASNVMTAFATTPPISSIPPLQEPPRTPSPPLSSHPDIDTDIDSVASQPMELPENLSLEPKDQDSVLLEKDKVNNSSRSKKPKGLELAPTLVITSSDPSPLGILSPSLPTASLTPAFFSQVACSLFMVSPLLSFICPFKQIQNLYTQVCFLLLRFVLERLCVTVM
Procedure, shortened: as §1

ELF3 = target: T7, ELF3 (Homo sapiens, UniProt P78545 1-371)
T7 sequence: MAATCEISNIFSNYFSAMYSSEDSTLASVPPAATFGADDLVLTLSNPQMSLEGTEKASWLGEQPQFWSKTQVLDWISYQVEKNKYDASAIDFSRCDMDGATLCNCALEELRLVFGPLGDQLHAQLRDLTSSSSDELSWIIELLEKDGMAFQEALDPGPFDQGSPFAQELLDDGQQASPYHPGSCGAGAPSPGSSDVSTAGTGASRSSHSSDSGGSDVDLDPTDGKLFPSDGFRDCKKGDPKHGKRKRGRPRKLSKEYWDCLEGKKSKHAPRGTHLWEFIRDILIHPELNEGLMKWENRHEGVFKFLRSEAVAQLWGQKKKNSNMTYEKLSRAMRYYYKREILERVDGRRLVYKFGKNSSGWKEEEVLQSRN
Procedure, shortened: as §1

ETV1 = ETV1 (Homo sapiens, UniProt P50549 1-477)
Procedure, shortened: as §1

ERF = target: T8, ERF (Homo sapiens, UniProt P50548 1-548)
T8 sequence: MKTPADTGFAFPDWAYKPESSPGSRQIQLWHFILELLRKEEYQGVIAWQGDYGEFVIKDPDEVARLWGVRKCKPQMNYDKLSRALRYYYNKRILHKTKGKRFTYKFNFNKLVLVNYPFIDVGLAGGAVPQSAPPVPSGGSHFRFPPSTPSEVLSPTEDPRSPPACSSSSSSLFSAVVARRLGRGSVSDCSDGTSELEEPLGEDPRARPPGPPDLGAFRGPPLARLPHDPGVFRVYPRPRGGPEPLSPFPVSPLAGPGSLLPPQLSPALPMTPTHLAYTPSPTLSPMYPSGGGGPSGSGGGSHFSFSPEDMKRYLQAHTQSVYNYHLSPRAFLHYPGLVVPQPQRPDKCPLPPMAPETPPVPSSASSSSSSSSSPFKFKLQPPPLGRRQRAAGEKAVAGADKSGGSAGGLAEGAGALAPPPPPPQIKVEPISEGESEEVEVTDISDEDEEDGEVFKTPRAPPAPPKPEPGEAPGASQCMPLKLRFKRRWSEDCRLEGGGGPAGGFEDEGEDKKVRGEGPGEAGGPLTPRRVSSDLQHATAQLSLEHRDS
Procedure, shortened: as §1

ETV3L = target: T9, ETV3L (Homo sapiens, UniProt Q6ZN32 1-361)
T9 sequence: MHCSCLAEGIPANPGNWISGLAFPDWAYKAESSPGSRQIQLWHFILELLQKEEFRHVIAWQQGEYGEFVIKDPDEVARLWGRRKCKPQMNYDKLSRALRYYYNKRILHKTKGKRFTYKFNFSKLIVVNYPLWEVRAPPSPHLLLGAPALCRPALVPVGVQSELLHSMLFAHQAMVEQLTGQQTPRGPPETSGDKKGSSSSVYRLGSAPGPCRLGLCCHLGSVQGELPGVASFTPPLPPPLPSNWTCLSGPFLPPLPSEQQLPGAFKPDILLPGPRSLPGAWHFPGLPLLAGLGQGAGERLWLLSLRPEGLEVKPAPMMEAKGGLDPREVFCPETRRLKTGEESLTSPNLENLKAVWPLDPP
Procedure, shortened: as §1

SPDEF = target: T10, SPDEF (Homo sapiens, UniProt O95238 1-335)
T10 sequence: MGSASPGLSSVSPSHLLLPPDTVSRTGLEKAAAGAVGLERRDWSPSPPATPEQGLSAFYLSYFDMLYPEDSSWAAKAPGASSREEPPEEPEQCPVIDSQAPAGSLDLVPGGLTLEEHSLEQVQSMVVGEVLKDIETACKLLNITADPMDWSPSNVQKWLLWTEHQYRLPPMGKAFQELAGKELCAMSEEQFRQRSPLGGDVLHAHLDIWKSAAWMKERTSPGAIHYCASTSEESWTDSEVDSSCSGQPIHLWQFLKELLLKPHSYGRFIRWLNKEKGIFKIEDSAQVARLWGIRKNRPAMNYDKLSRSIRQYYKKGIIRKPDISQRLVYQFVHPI
Procedure, shortened: as §1

ETV7 = target: T11, ETV7 (Homo sapiens, UniProt Q9Y603 1-341)
T11 sequence: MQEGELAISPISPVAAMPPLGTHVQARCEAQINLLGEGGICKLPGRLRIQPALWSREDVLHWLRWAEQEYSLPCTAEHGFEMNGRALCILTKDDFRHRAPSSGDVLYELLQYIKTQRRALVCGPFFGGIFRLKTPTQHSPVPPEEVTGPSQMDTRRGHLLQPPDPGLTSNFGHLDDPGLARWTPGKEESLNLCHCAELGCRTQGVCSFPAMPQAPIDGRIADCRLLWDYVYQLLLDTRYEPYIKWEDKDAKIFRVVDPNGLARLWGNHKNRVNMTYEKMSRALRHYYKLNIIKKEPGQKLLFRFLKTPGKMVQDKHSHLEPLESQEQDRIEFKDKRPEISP
Procedure, shortened: as §1

ELF5 = target: T12, ELF5 (Homo sapiens, UniProt Q9UKW6-2 1-255)
T12 sequence: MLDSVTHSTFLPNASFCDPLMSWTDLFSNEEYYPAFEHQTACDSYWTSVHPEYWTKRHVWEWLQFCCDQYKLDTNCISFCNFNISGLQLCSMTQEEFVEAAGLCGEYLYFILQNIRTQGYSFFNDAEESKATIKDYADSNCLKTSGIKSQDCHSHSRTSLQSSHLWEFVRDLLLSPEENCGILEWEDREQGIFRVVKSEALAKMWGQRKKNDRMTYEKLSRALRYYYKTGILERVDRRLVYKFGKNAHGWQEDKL
Procedure, shortened: as §1

ETV3 = target: T13, ETV3 (Homo sapiens, UniProt P41162-2 1-143)
T13 sequence: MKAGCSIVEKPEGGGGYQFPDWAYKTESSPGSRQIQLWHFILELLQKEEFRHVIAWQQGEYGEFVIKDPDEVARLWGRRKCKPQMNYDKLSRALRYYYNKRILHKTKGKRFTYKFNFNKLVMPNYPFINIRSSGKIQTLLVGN
Procedure, shortened: as §1

ETV6 = ETV6 (Homo sapiens, UniProt P41212 1-452)
Procedure, shortened: as §1

Chain of ETV1 (P50549 whole entry): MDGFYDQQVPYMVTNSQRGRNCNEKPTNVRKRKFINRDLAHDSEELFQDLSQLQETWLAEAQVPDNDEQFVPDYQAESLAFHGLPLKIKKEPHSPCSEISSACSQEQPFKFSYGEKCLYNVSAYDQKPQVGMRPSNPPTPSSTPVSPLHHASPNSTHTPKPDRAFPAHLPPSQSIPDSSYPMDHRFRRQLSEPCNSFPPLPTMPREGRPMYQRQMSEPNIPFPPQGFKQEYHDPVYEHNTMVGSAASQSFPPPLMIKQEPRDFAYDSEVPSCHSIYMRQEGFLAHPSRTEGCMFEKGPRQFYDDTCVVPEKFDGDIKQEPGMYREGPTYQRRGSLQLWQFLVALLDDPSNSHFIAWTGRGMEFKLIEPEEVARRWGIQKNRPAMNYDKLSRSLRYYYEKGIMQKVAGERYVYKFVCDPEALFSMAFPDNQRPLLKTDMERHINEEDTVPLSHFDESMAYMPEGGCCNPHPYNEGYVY
Chain of ETV6 (P41212 whole entry): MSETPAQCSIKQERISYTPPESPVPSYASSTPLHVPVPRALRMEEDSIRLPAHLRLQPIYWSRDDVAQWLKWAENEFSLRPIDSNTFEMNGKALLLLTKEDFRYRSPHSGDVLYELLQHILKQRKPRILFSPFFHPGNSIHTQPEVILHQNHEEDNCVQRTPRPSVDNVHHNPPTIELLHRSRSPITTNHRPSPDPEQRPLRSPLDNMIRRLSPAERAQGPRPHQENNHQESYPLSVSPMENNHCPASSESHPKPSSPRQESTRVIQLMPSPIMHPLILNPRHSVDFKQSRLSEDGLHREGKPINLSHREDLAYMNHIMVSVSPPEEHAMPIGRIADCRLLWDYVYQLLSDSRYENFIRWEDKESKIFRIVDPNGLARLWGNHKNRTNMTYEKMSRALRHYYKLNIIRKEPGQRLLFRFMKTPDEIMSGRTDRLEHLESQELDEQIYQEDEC

Sequence: GTTTGT
- binding signal (FLI1): 1.15 fold enrichment (6-mer frequency, TF over GST control)
- binding signal (GABPA): 1.03 fold enrichment (6-mer frequency, TF over GST control)
- binding signal (EHF): 1.03 fold enrichment (6-mer frequency, TF over GST control)
- binding signal (ELK3): 1.06 fold enrichment (6-mer frequency, TF over GST control)
- binding signal (SPIC): 1.01 fold enrichment (6-mer frequency, TF over GST control)
- binding signal (ELK4): 1.19 fold enrichment (6-mer frequency, TF over GST control)
- binding signal (ELF3): 1.07 fold enrichment (6-mer frequency, TF over GST control)
- binding signal (ETV1): 1.04 fold enrichment (6-mer frequency, TF over GST control)
- binding signal (ERF): 1.06 fold enrichment (6-mer frequency, TF over GST control)
- binding signal (ETV3L): 1.06 fold enrichment (6-mer frequency, TF over GST control)
- binding signal (SPDEF): 1.01 fold enrichment (6-mer frequency, TF over GST control)
- binding signal (ETV7): 1.11 fold enrichment (6-mer frequency, TF over GST control)
- binding signal (ELF5): 1.03 fold enrichment (6-mer frequency, TF over GST control)
- binding signal (ETV3): 1.06 fold enrichment (6-mer frequency, TF over GST control)
- binding signal (ETV6): 1.11 fold enrichment (6-mer frequency, TF over GST control)
